Experimental data from PMC7862700, “An all-to-all approach to the identification of sequence-specific readers for epigenetic DNA modifications on cytosine”.

Assays:
Test in all cases: DAPPL (digital affinity profiling via proximity ligation, sequencing); 10 mM Tris-HCl pH 7.5, 50 mM NaCl, 1 mM DTT, 4% glycerol, room temperature, 30 min; GST-TFs on glutathione beads, 16-mer random dsDNA library, 0.1% formaldehyde crosslink after washing; high values mean tight binding
Conditions in all cases: protein: recombinant; tags: N-terminal GST; dsDNA, one strand shown
ELF5 = molecular target: T1, ELF5 (Homo sapiens, UniProt Q9UKW6-2 1-255)
T1 sequence: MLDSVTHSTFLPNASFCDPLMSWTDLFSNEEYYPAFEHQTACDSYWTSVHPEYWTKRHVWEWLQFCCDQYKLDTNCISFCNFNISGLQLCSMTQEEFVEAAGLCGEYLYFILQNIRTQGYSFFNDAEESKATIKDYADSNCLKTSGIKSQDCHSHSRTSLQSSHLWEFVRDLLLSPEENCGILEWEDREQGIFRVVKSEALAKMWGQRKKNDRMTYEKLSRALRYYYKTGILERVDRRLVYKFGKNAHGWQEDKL
Procedure, shortened: (§1)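 Binding signal is each hexamer's read frequency for a factor divided by its frequency in the tag-only sample. The factors were GST-fused human transcription factors from yeast, captured on glutathione beads, DNA-barcoded and pooled with that sample. Pools were incubated with 200 nmole of a random double-stranded 16-mer DNA library in Tris/NaCl/DTT/glycerol buffer at room temperature for 30 min, then washed, crosslinked with 0.1% formaldehyde, proximity-ligated with BsaI/T4 ligase (1 h, 37 °C), PCR-amplified and sequenced on an Illumina NextSeq500.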

ETV3 = molecular target: T2, ETV3 (Homo sapiens, UniProt P41162-2 1-143)
T2 sequence: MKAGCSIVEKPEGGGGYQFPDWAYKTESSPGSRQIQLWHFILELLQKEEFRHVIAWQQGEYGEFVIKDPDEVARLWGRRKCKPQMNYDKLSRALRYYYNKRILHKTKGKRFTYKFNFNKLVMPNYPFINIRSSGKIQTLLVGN
Procedure, shortened: as §1

ETV6 = ETV6 (Homo sapiens, UniProt P41212 1-452)
Chain of ETV6 (P41212 whole entry): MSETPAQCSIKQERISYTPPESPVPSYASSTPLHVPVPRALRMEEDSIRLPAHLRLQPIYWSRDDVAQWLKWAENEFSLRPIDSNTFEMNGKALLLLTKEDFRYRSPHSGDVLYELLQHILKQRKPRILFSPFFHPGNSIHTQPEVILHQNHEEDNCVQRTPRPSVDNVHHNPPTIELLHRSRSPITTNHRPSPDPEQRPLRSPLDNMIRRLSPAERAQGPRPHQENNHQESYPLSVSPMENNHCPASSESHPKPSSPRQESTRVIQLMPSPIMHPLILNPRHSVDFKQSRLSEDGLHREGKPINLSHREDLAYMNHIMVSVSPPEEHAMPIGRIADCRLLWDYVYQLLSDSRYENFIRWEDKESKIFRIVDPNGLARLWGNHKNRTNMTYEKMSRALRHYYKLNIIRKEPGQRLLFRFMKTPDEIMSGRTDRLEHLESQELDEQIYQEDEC
Procedure, shortened: as §1

SPIB = SPIB (Homo sapiens, UniProt Q01892 1-262)
Chain of SPIB (Q01892 whole entry): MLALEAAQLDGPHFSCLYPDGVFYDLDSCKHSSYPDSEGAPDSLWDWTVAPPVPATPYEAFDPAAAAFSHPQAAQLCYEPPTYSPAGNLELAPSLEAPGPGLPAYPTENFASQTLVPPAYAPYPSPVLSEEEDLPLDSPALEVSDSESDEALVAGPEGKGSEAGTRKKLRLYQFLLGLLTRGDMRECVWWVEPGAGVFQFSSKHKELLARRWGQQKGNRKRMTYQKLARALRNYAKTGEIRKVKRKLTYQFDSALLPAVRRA
Procedure, shortened: as §1

SPIC = molecular target: T3, SPIC (Homo sapiens, UniProt Q8N5J4 1-248)
T3 sequence: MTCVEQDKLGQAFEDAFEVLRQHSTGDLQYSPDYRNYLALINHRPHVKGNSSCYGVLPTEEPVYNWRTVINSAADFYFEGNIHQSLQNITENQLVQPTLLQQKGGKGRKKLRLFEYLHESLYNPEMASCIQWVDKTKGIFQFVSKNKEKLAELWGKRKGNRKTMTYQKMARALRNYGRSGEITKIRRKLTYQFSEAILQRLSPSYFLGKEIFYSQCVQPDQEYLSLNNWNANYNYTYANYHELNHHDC
Procedure, shortened: as §1

ELF4 = ELF4 (Homo sapiens, UniProt Q99607 1-663)
Chain of ELF4 (Q99607 whole entry): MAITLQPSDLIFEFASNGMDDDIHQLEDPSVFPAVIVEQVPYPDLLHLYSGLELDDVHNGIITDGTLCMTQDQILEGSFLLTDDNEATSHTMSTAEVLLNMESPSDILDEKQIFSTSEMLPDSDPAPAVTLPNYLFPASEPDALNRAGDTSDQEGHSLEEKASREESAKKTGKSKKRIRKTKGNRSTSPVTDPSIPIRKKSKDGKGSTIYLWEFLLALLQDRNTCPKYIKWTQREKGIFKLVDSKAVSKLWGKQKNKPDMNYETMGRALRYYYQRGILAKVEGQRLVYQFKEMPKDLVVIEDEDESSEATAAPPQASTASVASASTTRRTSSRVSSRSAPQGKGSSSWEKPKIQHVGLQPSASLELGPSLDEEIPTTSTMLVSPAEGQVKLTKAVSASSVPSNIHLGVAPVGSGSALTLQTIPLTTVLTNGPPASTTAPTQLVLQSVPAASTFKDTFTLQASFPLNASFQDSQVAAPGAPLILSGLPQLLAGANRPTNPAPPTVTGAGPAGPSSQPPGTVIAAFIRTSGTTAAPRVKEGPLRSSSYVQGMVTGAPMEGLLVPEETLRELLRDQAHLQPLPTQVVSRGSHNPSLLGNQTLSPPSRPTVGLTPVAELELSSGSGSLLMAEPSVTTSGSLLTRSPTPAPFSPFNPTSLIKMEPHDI
Procedure, shortened: as §1

ELK4 = molecular target: T4, ELK4 (Homo sapiens, UniProt P28324-2 1-405)
T4 sequence: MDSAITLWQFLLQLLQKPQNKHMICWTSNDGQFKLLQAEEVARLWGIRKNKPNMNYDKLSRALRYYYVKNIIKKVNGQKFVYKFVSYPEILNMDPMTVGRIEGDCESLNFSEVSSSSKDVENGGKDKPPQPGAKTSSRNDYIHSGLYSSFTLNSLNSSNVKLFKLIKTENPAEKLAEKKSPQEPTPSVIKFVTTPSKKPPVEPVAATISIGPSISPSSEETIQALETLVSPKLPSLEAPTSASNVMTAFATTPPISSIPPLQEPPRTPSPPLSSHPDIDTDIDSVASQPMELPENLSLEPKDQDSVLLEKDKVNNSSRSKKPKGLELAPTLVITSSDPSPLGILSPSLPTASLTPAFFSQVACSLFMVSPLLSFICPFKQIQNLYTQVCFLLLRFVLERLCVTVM
Procedure, shortened: as §1

ELF3 = molecular target: T5, ELF3 (Homo sapiens, UniProt P78545 1-371)
T5 sequence: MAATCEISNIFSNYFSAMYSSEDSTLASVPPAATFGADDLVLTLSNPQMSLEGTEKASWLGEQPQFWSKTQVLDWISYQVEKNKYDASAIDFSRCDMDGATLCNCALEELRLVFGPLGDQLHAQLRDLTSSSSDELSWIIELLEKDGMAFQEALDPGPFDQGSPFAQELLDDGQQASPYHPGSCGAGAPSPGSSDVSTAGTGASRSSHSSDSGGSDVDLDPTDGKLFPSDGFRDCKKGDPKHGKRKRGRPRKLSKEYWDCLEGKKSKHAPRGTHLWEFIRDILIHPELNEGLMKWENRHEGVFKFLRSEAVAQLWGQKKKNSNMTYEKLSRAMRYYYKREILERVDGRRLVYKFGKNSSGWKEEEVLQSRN
Procedure, shortened: as §1

ETS2 = molecular target: T6, ETS2 (Homo sapiens, UniProt P15036 1-469)
T6 sequence: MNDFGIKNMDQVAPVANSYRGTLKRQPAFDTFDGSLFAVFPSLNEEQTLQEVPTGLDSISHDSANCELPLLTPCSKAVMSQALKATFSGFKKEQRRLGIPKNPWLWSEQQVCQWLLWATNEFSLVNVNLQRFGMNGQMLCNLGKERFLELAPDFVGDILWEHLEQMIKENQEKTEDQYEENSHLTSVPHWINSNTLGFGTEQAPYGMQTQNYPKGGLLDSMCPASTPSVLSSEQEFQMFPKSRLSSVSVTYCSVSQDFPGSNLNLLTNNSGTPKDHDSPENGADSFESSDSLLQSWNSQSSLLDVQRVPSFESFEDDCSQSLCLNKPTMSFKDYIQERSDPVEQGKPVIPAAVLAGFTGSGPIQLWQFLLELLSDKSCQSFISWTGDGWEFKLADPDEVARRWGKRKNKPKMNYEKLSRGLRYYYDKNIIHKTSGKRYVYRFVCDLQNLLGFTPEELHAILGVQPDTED
Procedure, shortened: as §1

ELK1 = molecular target: T7, ELK1 (Homo sapiens, UniProt P19419 1-428)
T7 sequence: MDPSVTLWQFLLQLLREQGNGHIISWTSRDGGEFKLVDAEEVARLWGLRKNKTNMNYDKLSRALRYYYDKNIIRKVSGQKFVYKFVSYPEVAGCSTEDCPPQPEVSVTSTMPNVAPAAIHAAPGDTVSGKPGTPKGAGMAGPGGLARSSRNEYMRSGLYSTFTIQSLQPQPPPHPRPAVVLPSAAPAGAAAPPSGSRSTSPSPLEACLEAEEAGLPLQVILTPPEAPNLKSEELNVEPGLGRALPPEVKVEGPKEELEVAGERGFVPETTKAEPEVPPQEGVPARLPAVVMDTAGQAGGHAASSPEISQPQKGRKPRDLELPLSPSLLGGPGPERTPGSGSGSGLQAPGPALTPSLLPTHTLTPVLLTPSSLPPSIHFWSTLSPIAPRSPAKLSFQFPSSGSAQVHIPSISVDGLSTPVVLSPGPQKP
Procedure, shortened: as §1

ERG = molecular target: T8, ERG (Homo sapiens, UniProt P11308 1-479)
T8 sequence: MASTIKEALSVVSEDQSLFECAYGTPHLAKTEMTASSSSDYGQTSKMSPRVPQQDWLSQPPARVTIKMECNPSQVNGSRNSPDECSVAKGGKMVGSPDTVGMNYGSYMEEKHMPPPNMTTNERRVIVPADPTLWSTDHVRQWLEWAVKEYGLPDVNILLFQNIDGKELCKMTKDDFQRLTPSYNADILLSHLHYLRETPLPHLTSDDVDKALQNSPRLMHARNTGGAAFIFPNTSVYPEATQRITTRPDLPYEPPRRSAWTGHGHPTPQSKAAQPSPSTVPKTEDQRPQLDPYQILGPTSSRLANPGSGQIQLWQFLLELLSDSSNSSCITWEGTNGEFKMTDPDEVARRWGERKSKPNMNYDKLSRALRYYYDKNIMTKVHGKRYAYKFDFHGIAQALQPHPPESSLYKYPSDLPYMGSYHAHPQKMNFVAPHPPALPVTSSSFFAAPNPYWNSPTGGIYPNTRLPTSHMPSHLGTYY
Procedure, shortened: as §1

ELF1 = ELF1 (Homo sapiens, UniProt P32519 1-619)
Chain of ELF1 (P32519 whole entry): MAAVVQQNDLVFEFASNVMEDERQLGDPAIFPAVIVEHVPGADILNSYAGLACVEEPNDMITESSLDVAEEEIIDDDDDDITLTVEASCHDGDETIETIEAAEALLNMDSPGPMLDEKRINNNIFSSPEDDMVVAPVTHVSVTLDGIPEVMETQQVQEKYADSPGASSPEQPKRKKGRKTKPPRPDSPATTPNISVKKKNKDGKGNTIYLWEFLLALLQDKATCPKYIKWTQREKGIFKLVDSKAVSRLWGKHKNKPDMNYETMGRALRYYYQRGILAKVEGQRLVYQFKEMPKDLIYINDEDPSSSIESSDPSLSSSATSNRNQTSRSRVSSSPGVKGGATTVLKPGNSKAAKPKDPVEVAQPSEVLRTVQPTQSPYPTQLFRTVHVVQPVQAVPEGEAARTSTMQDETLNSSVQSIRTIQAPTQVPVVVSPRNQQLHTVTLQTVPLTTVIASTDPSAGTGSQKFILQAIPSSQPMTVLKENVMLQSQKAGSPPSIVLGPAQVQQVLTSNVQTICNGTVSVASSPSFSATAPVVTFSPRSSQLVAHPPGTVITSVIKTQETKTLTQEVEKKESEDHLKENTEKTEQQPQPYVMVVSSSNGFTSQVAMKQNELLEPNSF
Procedure, shortened: as §1

ETV2 = molecular target: T9, ETV2 (Homo sapiens, UniProt O00321 1-342)
T9 sequence: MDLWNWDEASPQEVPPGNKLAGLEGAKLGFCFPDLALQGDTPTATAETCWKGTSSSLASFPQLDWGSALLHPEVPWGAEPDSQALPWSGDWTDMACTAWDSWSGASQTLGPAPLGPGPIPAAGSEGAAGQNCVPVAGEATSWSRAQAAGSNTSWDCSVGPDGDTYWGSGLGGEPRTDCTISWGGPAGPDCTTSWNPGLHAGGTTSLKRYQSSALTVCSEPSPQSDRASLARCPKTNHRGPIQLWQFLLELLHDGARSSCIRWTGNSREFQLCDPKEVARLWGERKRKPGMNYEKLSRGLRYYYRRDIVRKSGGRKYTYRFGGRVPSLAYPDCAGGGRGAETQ
Procedure, shortened: as §1

ETV3L = molecular target: T10, ETV3L (Homo sapiens, UniProt Q6ZN32 1-361)
T10 sequence: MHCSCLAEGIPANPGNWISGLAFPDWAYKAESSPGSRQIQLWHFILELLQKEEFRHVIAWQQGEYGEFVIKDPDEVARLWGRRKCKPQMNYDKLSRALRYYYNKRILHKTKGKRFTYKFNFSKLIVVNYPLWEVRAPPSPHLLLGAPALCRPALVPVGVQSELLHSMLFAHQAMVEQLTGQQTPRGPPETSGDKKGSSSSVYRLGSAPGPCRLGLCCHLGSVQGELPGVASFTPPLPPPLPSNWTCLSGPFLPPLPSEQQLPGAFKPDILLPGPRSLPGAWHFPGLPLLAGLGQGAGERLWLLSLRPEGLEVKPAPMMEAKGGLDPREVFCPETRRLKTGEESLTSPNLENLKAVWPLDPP
Procedure, shortened: as §1

## GGAAAG
ELF5
  binding signal: 1.12 fold enrichment (6-mer frequency, TF over GST control)
ETV3
  binding signal: 1 fold enrichment (6-mer frequency, TF over GST control)
ETV6
  binding signal: 1.06 fold enrichment (6-mer frequency, TF over GST control)

## TTCGGG
ETV3
  binding signal: 1.03 fold enrichment (6-mer frequency, TF over GST control)

## GTATGA
SPIB
  binding signal: 1.05 fold enrichment (6-mer frequency, TF over GST control)
SPIC
  binding signal: 1.09 fold enrichment (6-mer frequency, TF over GST control)
ELF4
  binding signal: 1.03 fold enrichment (6-mer frequency, TF over GST control)
ELK4
  binding signal: 1.01 fold enrichment (6-mer frequency, TF over GST control)
ELF3
  binding signal: 1.02 fold enrichment (6-mer frequency, TF over GST control)
ETS2
  binding signal: 1.01 fold enrichment (6-mer frequency, TF over GST control)
ETV3
  binding signal: 1.02 fold enrichment (6-mer frequency, TF over GST control)

## CTGGGG
SPIC
  binding signal: 1 fold enrichment (6-mer frequency, TF over GST control)

## GCCCTG
ELK1
  binding signal: 1.12 fold enrichment (6-mer frequency, TF over GST control)
ERG
  binding signal: 1 fold enrichment (6-mer frequency, TF over GST control)
ELF1
  binding signal: 1.06 fold enrichment (6-mer frequency, TF over GST control)
SPIB
  binding signal: 1.07 fold enrichment (6-mer frequency, TF over GST control)
SPIC
  binding signal: 1.11 fold enrichment (6-mer frequency, TF over GST control)
ELK4
  binding signal: 1.04 fold enrichment (6-mer frequency, TF over GST control)
ETV2
  binding signal: 1 fold enrichment (6-mer frequency, TF over GST control)
ETV3L
  binding signal: 1.08 fold enrichment (6-mer frequency, TF over GST control)
ETV3
  binding signal: 1.04 fold enrichment (6-mer frequency, TF over GST control)
